Measured values published in PubChem BioAssay (NCATS).
Calls of active or inactive are those of the source. Calls follow the shape of the dose curve; as a rule, active = well fitted curve in the direction sought with a large enough effect; inconclusive = small, poorly fitted or top-dose-only effect, or another doubt; inactive = no such curve, though single readings can be large or run the other way.

Experiment: Cellular Toxicity (caspase-3) BJ (AID 658)
Details: BJ fibroblasts, luminescence, normalized: DMSO 0%, staurosporine 100%; series mostly up to 91.7 µM; caspase-3 activation: at the top concentration
Source text: NIH Chemical Genomics Center [NCGC]
NIH Molecular Libraries Screening Centers Network [MLSCN]
National Institutes of Environmental Health Sciences [NIEHS]
National Toxicology Program [NTP]
We have developed a 1536-well cell-based assay for quantitative high throughput screening (qHTS) against a number of cell lines to determine in vitro caspase 3/7 activity of small molecules. This particular assay uses BJ cell line which is derived from normal human foreskin fibroblast.
NCGC Assay Protocol Summary:
The Caspase-Glo 3/7 assay (Promega) is a homogeneous method to measure caspase-3 and caspase-7 activities in cultured cells. The quantitation of caspase 3/7 activity is based on the cleavage of a peptide-aminoluciferin substrate. After caspase cleaves the substrate the free aminoluciferin is liberated and serves as the substrate of luciferase, which generates the light. The luminescent signal is proportional to amount of caspase 3/7 activity present.
Using the Caspase-Glo 3/7 assay, the amount of caspase 3/7 activity was measured in the BJ cell line with complete culture medium following compound treatment for 16 hours. The assay was performed in opaque white 1536-well plates. In the screen, staurosporine and tamoxifen were used as positive controls. Library compounds were measured for their ability to cause the activation of caspase 3/7 in the cell line, as reflected by an increase in luminescence signal, in a concentration-dependent manner. Data were normalized to the controls for basal activity (DMSO only) and 100% stimulation (10 uM staurosporine). AC50 values were determined from concentration-response data modeled with the standard Hill equation.
qHTS protocol for caspase 3/7 assay in the BJ cells
[Step] [Parameter] [Value] [Description]
1. Reagent; 5 uL; 1000 the BJ cells/well
2. Time; 5 hr; 37 °C incubation
4. Controls; 23 nL; Tamoxifen 0.23 uM to 100 uM & staurosporine 1.4 pM to 100 uM
5. Time; 16 hr; 37 °C incubation
6. Reagent; 5 uL; Caspase-Glo 3/7 reagent
7. Time; 1 hr; Room Temperature
8. Detection; Luminescence; Viewlux plate reader
Keywords: caspase 3/7, apoptosis, the BJ cell line, luminescence, NTPHTS, NTPHTS_NCGC, NIEHS, EPA, DSSTox, MLSMR, MLSCN, NIH Roadmap, qHTS, NCGC

Compound	caspase-3 activation
C1CCCC1	0.305% (inactive)
Cc1ccc(C)c(N)c1	0.401% (inactive)
CC(C)Cc1nccs1	0.54% (inactive)
O=C(O)c1ccc(CO)o1	-2.06% (inactive)
ClCCl	-0.453% (inactive)
O=[N+]([O-])c1ccc2nc[nH]c2c1	-0.2% (inactive)
COc1ccc(N)c(C)c1	-0.685% (inactive)
CCCOCC(C)OCC(C)O (stereo not given)	0.305% (inactive)
Cc1ccccc1C(=O)O	-0.574% (inactive)
CC(C)c1ccccc1	0.176% (inactive)
O=Cc1ccc(C(=O)O)cc1	-0.143% (inactive)
O=C(O)c1ccc(Cl)c(Cl)c1	-0.903% (inactive)
CC(O)CC(C)O (stereo not given)	0.687% (inactive)
O=[N+]([O-])c1ccc(CCO)cc1	-3.08% (inactive)
C=CCCC	-0.138% (inactive)
O=C1CCCCC1	-1.61% (inactive)
C=CCCCCCC	-1.78% (inactive)
O=Cc1ccc(Cl)cc1	0.505% (inactive)
CCOc1cccc(N)c1	-0.862% (inactive)
C=C(C)C(=O)OCCCCCC	-1.1% (inactive)

Compound	caspase-3 activation
O=[N+]([O-])c1cccc(C(F)(F)F)c1	0.0837% (inactive)
COC(=O)c1ccccc1	-1.3% (inactive)
COc1ccccc1[N+](=O)[O-]	-1.64% (inactive)
Cc1cccc(C(=O)O)c1	-4.56% (inactive)
C=C(C)C1CC=C(C)C(OC(C)=O)C1 (stereo not given)	0.294% (inactive)
CC(C)CO	0.618% (inactive)
Clc1ccc(Cl)c(Cl)c1Cl	-1.73% (inactive)
O=C(O)c1ccc(C(=O)O)cc1	-0.529% (inactive)
CSc1ccc(C=O)cc1	1.94% (inactive)
C=Cc1ccccn1	1.72% (inactive)
Cc1ccc2oc(=O)ccc2c1	1.26% (inactive)
Cc1nc2ccc(Cl)cc2[nH]1	-0.341% (inactive)
Nc1cc(S(=O)(=O)O)ccc1O	-0.161% (inactive)
C[C@@H]1O[C@@H](O[C@@H]2[C@@H](O)[C@H](OCCc3ccc(O)c(O)c3)O[C@H](CO[C@@H]3O[C@H](CO)[C@@H](O)[C@H](O)[C@H]3O)[C@H]2OC(=O)/C=C/c2ccc(O)c(O)c2)[C@H](O)[C@H](O)[C@H]1O	-2.48% (inactive)
Cc1c(C(=O)O)cccc1[N+](=O)[O-]	0.725% (inactive)
C=C(C)C(=O)OCC(C)C	1.1% (inactive)
COc1cccc2sc(N)nc12	-1.86% (inactive)
CO[Si](CCCNCCC[Si](OC)(OC)OC)(OC)OC	-0.909% (inactive)
NC(=O)/N=N/C(N)=O	-0.483% (inactive)
FC(F)(F)c1cccc(Cl)c1	-0.265% (inactive)
